Source: PubChem BioAssay
The list is not random: actives were taken first. Their share in the collection is about 8.3%.
HCV inh = qHTS Assay for Inhibitors of Hepatitis C Virus (HCV); 3.4% of 340,000 active; Potency, µM (highest dose often 41.8 µM), hits mostly inhibitors; Huh7.5.1 HCVcc-Cre infection, luciferase reporter, 44 h
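After 44 h co-culture of compound, cells and HCVcc-Cre (~0.5 moi), substrate is added for 15 min at room temperature and luciferase measured over 15 sec. Cells were seeded at 1,000/well and pre-cultured 4 h.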
HCMV inh = qHTS Assay for inhibitors of the human cytomegalovirus (HCMV). activity change, negative = inhibition, % at 57.5 µM. HFF cells, HCMV-luciferase reporter, 72 h; active compounds read low. 4.5% of 410,000 active. AID 1259415, 2018; in the data active means activity change below about -60%; inconclusive means no clear call, values can overlap the other calls; inactive means above about -39%
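Compounds were evaluated in HFFs infected with an HCMV luciferase reporter virus (MOI 1 PFU/cell). Luciferase in lysates collected 72 h post infection served as the replication measure.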
MARV entry inh = qHTS for inhibitors of binding or entry into cells for Marburg Virus; AID 540276, 2011; 1.8% of 300,000 active; Potency, µM (series often up to 37.8 µM), usual class: inhibitors; Marburg virus pseudotyped entry inhibition, cell reporter; calls by dose curve; tested in HEK293 cells
FMDV antiviral = High Throughput Screening for Foot and Mouth Disease Virus Antivirals; AID 1159524, 2015; Potency, µM (top dose mostly 57.9 µM), usual class: inhibitors; 1.2% of 410,000 active; FMDV antiviral cell-based qHTS; calls by dose curve; tested in HEK293T cells; further: read-out not given here; nearly all actives have a fitted effect of over 45% in size
LASV entry inh = qHTS for Inhibitors of binding or entry into cells for Lassa Virus; Lassa virus pseudotype entry inhibition, cell reporter; Potency, µM (titrated, usually from 37.9 µM), actives largely listed as inhibitors; 1.2% of 300,000 active; calls by dose curve; tested in HEK293 cells; further: nearly all actives have a fitted effect of over 50% in size
Giardia FBPA inh = qHTS Assay for Inhibitors of Fructose-1,6-bisphosphate Aldolase from Giardia Lamblia; A8B2U2; Potency, µM (doses to about 59.6 µM), hits mostly inhibitors; 0.71% of 290,000 active; purified Giardia FBPA; further: nearly all actives have a fitted effect of over 55% in size
Target sequence (A8B2U2 whole entry, looked up): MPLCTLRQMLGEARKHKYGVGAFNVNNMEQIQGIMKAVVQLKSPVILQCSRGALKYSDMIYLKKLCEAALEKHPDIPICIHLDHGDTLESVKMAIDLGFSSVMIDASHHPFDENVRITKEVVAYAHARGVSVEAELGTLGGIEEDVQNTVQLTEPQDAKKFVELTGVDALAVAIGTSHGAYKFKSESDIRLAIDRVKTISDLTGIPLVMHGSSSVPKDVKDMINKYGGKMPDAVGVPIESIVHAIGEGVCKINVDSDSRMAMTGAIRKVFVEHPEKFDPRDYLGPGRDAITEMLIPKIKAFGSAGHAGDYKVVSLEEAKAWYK
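Giardia FBPA (40 nM reagent) was preincubated 10 min at RT with compound (up to 57.5 uM final), then substrate plus GAPDH/TPI/NAD/arsenate coupling system with diaphorase/resazurin was added; resorufin fluorescence (525/598 nm) was read after 20 min.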
Numbers stand for hits; - = inactive; ? = inconclusive; . = no result given; + = active, no number. Unless noted, the call rests on the fitted dose curve; in most records, active means well fitted curve in the direction sought with a large enough effect; inconclusive means small, poorly fitted or top-dose-only effect, or another doubt; inactive means no such curve, though single readings can be large; an effect the other way counts as inactive or inconclusive.

SMILES	HCV inh	HCMV inh	MARV entry inh	FMDV antiviral	LASV entry inh	Giardia FBPA inh
O/N=C/c1cn(-c2ccccc2)nc1-c1cccnc1	?	-	0.79µM	-	-	-
O=C(C[n+]1cc(-c2ccc(F)cc2)n2c1CCC2)Nc1nc(-c2ccc(F)cc2)cs1	?	-	-	-	-	-
Cc1cc(C(=O)CSc2nnnn2C)c(C)n1-c1ccc2c(c1)OCCO2	-	-	-	-	-	?
COc1ccccc1NC(=O)C1CCN(S(=O)(=O)c2ccc3[nH]c4c(c3c2)CCCCC4)CC1	.	?	.	-	-	.
CC1(C)CC(NC(=O)c2coc(=O)c(Br)c2)CC(C)(C)N1	-	-	-	32µM	-	-
NCC(=O)N[C@@H](CCCN=C(N)N)C(=O)NCC(=O)N[C@@H](CC(=O)O)C(=O)N[C@@H](CO)C(=O)N1CCC[C@H]1C(=O)O	.	.	.	.	.	-
COc1cc(C2CC(=O)c3cnc(N4CCN(CCO)CC4)nc3C2)cc(OC)c1OC (centres undefined)	.	-	-	-	-	.
CCCCC(O)(c1ccc(CC)cc1)C(CN1CCOCC1)c1ccccc1 (centres undefined)	?	-71.3	.	-	.	-
CC(=O)c1ccc(NC(=O)Nc2ccc(NS(=O)(=O)c3ccc(C)cc3)cc2)cc1	11.2µM	-	-	-	-	-
CC1(C)Oc2ccc3ccc(=O)oc3c2/C(=C/Nc2ccc(O)cc2)C1=O	?	-84.6	?	?	?	-
COc1ccc(C(=O)N2CCC3(CCN(C)CC3)CC2)cc1	.	.	.	-	.	-
COc1ccc(C(c2c(C)[nH]n(C(N)=S)c2=O)C(C#N)C#N)cc1 (centres undefined)	-	-	-	25µM	-	-
CCCN1CCN(C(=S)Nc2ccccc2C(F)(F)F)CC1	?	-82.9	?	-	-	-
COc1ccc(C2(O)CCN(CC(=O)Nc3nc(-c4ccccc4)cs3)CC2)cc1	?	-	?	28µM	?	-
Cc1ccc(C(CC(=O)Nc2ccc(F)c(Cl)c2)N2Cc3ccccc3C2=O)cc1 (centres undefined)	.	-104	.	-	-	.
Oc1cccc2ccc(/C=C/c3c(F)cccc3Cl)nc12	11µM	-	?	-	18µM	-
CN(C)S(=O)(=O)c1cccc(N=C2NN=C(c3ccccc3)CS2)c1	35.5µM	?	?	?	?	-
CC[C@H](OC(C)=O)C(C[C@H](C)N(C)C)(c1ccccc1)c1ccccc1	?	-86	.	-	.	.
COc1cccc(C2=NC(C)(CC(=O)NCc3ccccc3F)ON2C)c1 (centres undefined)	.	-	.	.	.	.
COc1ccc(C)cc1NC(=O)CNC(c1ccccc1)c1ccccc1	?	-	.	-	.	-
CC(C)c1ccc(C2CC(=O)c3cnc(N4CCc5ccccc5C4)nc3C2)cc1 (centres undefined)	-	-	-	-	-	-
COc1ccc(Br)cc1CN1C(=O)c2ccccc2C1C(=O)NC1CCCCCC1 (centres undefined)	.	-	?	-	-	.
Cc1ccc(-c2nc3c4cnn(-c5cc(Cl)ccc5Cl)c4ncn3n2)cc1	.	-	?	-	-	.
Cc1ccc(NC(=O)OCCN(C)C(=O)Nc2ccc(C)cc2C)c(C)c1	.	-	.	.	.	.
CC(C)NC(=O)N1[C@@H]2CN(C(=O)c3ccc(F)cc3)c3ccccc3[C@@H]2[C@@H]1CO	.	-	.	.	.	.
SMILES	HCV inh	HCMV inh	MARV entry inh	FMDV antiviral	LASV entry inh	Giardia FBPA inh
S=C(NCc1ccccc1)Nc1ccncc1	1.8µM	?	-	-	?	-
CCCCN(CC)CCNC(=S)Nc1ccc2nc(N3CCN(C)CC3)cc(C)c2c1	0.891µM	-	3.55µM	-	?	-
COCCNC(=S)N1CCN(c2nc(-c3ccc(F)cc3)cs2)CC1	?	-	.	-	.	-
O=C(c1cccs1)N(Cc1nc2sc3c(c2c(=O)[nH]1)CCCC3)C1CCCC1	?	-71	?	-	3.5µM	-
CCN(CC)c1ccc(/C=C(\C#N)C(=O)NCc2ccccc2)cc1	25µM	.	-	-	?	-
O=C(NCC1Cc2cc(F)cc(-c3cnccn3)c2O1)c1cccc(Cl)c1 (centres undefined)	.	.	.	-	.	.
O=C1C(NS(=O)(=O)c2cccs2)=C(N2CCOCC2)C(=O)c2ccccc21	-	?	-	?	?	?
Cc1c(O)c(O)cc2c1CC=C1[C@]3(C)CC[C@]4(C)CC[C@@](C)(C(=O)O)CC4[C@]3(C)CC[C@]12C (some centres undefined)	.	.	.	25µM	.	-
CN1CCN(c2ccc(C(F)(F)F)cc2NC(=O)c2ccco2)CC1	-	-	10µM	-	-	-
CNC(=S)Nc1ccc(C23CC4CC(CC(C4)C2)C3)cc1	?	-98.3	?	-	?	-
Cc1cc(=O)oc2cc(NC(=O)C(CCCCN)NC(=O)C(CC3CCCCC3)NC(=O)OCC3c4ccccc4-c4ccccc43)ccc12 (centres undefined)	.	.	.	-	.	-
Cc1oc(-c2ccccc2F)nc1CS(=O)(=O)CC(=O)N1CCN(c2ccc(Cl)cc2)CC1	.	-83	-	16µM	?	.
CCOC(=O)c1ccccc1NC(=O)CN(c1ccccc1OC)S(=O)(=O)c1ccc(C)cc1	.	-	.	-	?	.
O=c1c(Cl)c(Cl)cnn1-c1ccccc1	4µM	-100	26µM	?	?	-
Cn1nc(-c2ccccn2)nc2c(=O)n(C)c(=O)nc1-2	2µM	-100.6	.	1.26µM	.	?
Cc1cccc(CSc2cccc3cccnc23)c1	-	-108.2	?	-	-	-
COc1ccc(/C(C)=N/NC(=O)c2nnn(-c3nonc3N)c2-c2cccs2)cc1OC	?	+	-	-	-	.
O=C1CCCC(=O)C1C(=O)c1ccc(C(F)(F)F)cc1[N+](=O)[O-]	.	-	.	.	.	.
CN(C)c1ccc(CNC(=O)c2ccc3c(c2)N(C)C(=O)C2CCCCN32)cc1 (centres undefined)	.	-	.	-	-	.
COc1cc(/C=C/C(=O)c2ccc3c(c2)OCO3)cc(OC)c1OC	?	.	.	22.4µM	.	.
CC(=O)NC(Cc1ccccc1)C(=O)NC1CCN(C(=O)c2ccc([N+](=O)[O-])cc2)CC1 (centres undefined)	-	-	-	-	-	-
COCCN1CCN(C(=O)c2cnn(-c3nccc(-c4ccco4)n3)c2C(C)C)CC1	.	.	.	-	.	.
O=C(C[n+]1cc(-c2ccc(Cl)cc2)n2c1CCC2)Nc1nc(-c2ccc(F)cc2)cs1	10µM	-63	-	-	.	-
Cc1ccccc1NCC(=O)Nc1cc(S(=O)(=O)N2CCCCC2)ccc1C	-	-	.	-	.	.
Cc1ccc(OCC(=O)Nc2ccc(N3CCN(C(=O)c4ccc(C)cc4)CC3)cc2)cc1	-	-	-	-	-	-
CCC(O)CC(C(=O)NNc1ccccc1)C(=O)NNc1ccccc1 (centres undefined)	-	-	2.5µM	-	?	-
CC(=O)c1ccc(-c2ccc3c4c(ccc3c2)OC(CNC(=O)[C@@H]2CCCN2C(C)=O)C4)s1 (some centres undefined)	.	.	.	-	.	.
COC(=O)c1cc(=O)n(Cc2ccc(OC)c(OC)c2)c(=Nc2ccc(F)cc2)s1	11µM	-	-	13µM	.	-
